HT1080-NT tox – kills 2HG-producing HT-1080-NT fibrosarcoma cells | AID 686970 | 360,000 tested, 1.6% active | Potency, µM (titrated, usually from 46.1 µM), inactives show at the highest dose activity, negative = less viability, hits mostly cytotoxic | HT-1080-NT fibrosarcoma viability, CellTiter-Glo ATP luminescence, 48 h;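 also: NT is the 2HG producing partner of a matched IDH1 knockdown line; 0% = DMSO-treated cells and -100% = media-only wells without cells; nearly all actives have a fitted effect of over 55% in size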
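Compounds were tested in concentration-response format on HT-1080-NT cells for 48 hours at 37 degrees C. Cell viability came from CellTiter-Glo luminescence; curves were classified by r2, response magnitude and activity.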
SW480 rerep – inducers of DNA re-replication in SW480 colon cancer cells; SW480 DNA re-replication, Hoechst DNA content imaging, 48 h; Potency, µM (titrated, usually from 46.1 µM), for the others: at the top dose re-replication activation, hits mostly activators; AID 624297; 340,000 tested, 1.8% active; also: % of control where 0% means no effect; nearly all actives have a fitted effect of over 55% in size
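First, 250 cells per well were seeded. Next, compound or vehicle (23 nL) was pinned in, plates sat 48 hr at 37 C. Finally Hoechst was added for 40 min before fluorescence scanning.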
KB-3-1 tox – kills parental KB-3-1 adenocarcinoma cells. KB-3-1 viability, CellTiter-Glo ATP luminescence, 72 h. Potency, µM (highest dose often 46.1 µM), most hits filed as cytotoxic. 400,000 tested, 1.4% active. AID 1347075; also: % is scaled to controls: 0 for no effect and ±100 for the full control effect; nearly all actives have a fitted effect of over 60% in size
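Luminescent ATP read-out (CellTiter-Glo) measures survival of drug-naive KB-3-1 cells after 72 h compound exposure at 37 °C. Titration series was screened from lowest to highest concentration, with DMSO vehicle plates as background controls.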
MCF10A rereplic – DNA re-replication induction in MCF 10a cells; MCF 10A DNA re-replication, Hoechst nuclear intensity, 48 h; Potency, µM (top dose mostly 46.1 µM), without a hit: at the highest dose activity, positive = re-replication, usual class: activators; 350,000 tested, 2.9% active; also: % of control where 0% means no effect; nearly all actives have a fitted effect of over 50% in size
HT1080 IDH1KD tx – kills HT-1080 cells with IDH1 knockdown; Potency, µM (top dose mostly 46.1 µM), inactives show at the top dose activity, negative = toxicity, hits mostly cytotoxic; HT-1080 IDH1 knockdown viability, ATP luminescence, 48 h; 360,000 tested, 2% active;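 also: 0% = DMSO wells and -100% = cell-free medium wells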
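In this qHTS, HT-1080 cells depleted of IDH1 are exposed for 48 h at 37 °C to compound titrations. Toxicity is scored from CellTiter-Glo luminescence, with DMSO as full viability and medium alone as none.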
KB-V1 MDR tox – KB-V1 MDR subline cytotoxicity; AID 1347076; 400,000 tested, 3.4% active; Potency, µM (doses to about 46.1 µM), actives largely listed as cytotoxic; KB-V1 MDR cells viability, CellTiter-Glo, 72 h; also: % is scaled to controls: 0 for no effect and ±100 for the full control effect; nearly all actives have a fitted effect of over 60% in size
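Cytotoxicity toward P-gp-expressing KB-V1 cells was determined as loss of CellTiter-Glo luminescence after 72 h at 37 degrees C. Compounds were tested in quantitative HTS format across a concentration range, with curves fitted to normalized data.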
* = called active by the depositor; i = inactive; ? = inconclusive; . = no result shown; [ ] = dose if it differs, or a comment. Most compounds without a hit are left out; they make up all but 7.9% or so of the library. Calls follow the shape of the dose curve; as a rule, active = well fitted curve in the direction sought with a large enough effect; inconclusive = small, poorly fitted or top-dose-only effect, or another doubt; inactive = no such curve, though single readings can be large; an effect the other way counts as inactive or inconclusive. Potency is read from the fitted curve at half-maximal effect.

SMILES	HT1080-NT tox	SW480 rerep	KB-3-1 tox	MCF10A rereplic	HT1080 IDH1KD tx	KB-V1 MDR tox
CN1CCN(C2Cc3cc(F)ccc3Sc3ccc(Cl)cc32)CC1 (stereo not given)	-24%	?	i	21µM*	?	i
Cc1ccc(CCNC(=O)NCc2noc3ccc(C)cc23)cc1	.	.	i	.	.	i
CCNC(=O)c1ccc(CSc2nc3cccnc3n2Cc2ccc(OC)cc2)cc1	.	.	i	.	.	?
CC1(C(=O)Nc2cccc3ccccc23)CCN1C(=O)C1(c2ccccc2)CCCC1 (stereo not given)	-4%	.	i	.	-19%	i
CCOc1ccc(/C=C/C(=O)c2c(O)c3ccccc3oc2=O)cc1	-12%	?	i	?	?	12µM*
COc1ccc(N(Cc2cc(=O)[nH]c3ccccc23)C(=O)CCl)cc1	3.3µM*	3.3µM*	?	?	23µM*	?
O=C(N/N=C/c1ccc2c(c1)OCO2)c1ccc2ccccc2n1	-13%	?	i	?	?	i
CN(Cc1ccccc1)C(=O)c1ccc2nc([C@@H]3O[C@H](CO)[C@H](O)[C@H](O)[C@H]3O)[nH]c2c1	28%	.	i	.	8%	i
CCn1c(=O)c(C(=O)NCc2ccccc2)c(O)c2ccccc21	-5%	-12%	i	?	-20%	i
O=C(COC(=O)/C=C/c1ccc([N+](=O)[O-])cc1)NC(c1ccccc1)c1ccccc1	-14%	20%	i	23µM*	-13%	i
CCN(CC(=O)NCc1ccc(F)cc1)Cc1cc(=O)n2ccsc2n1	0%	-6%[1.84 µM]	i	?	2%	i
Cc1ccc(C(=O)Nc2ccc(Cl)c(-c3nc4ncccc4o3)c2)c(C)c1	.	.	i	.	.	i
O=C(CN1CCCc2ccccc21)Nc1cc(S(=O)(=O)N2CCCC2)ccc1Cl	-1%	-4%	i	21%	2%	i
COc1cc([N+](=O)[O-])ccc1NC(=O)CC1SC(=Nc2ccc(F)cc2)N(CCC2=CCCCC2)C1=O (stereo not given)	-1%	11%	9.2µM*	?	-4%	?
COc1ccc(-c2cc(C(=O)NCC3CCCO3)c3ccccc3n2)cc1 (stereo not given)	4%	-10%	i	-15%	-1%	i
O=C(NCc1ccccn1)c1cc(-c2ccccc2Cl)nc2ccccc12	5%	-33%	i	1%	9%	18µM*
COc1ccccc1C(=O)NC1=NC(c2ccc(Br)cc2)CC(=O)N1 (stereo not given)	.	.	i	.	.	i
COc1cccc(NC(=O)c2c(C(=O)Nc3ccccc3)sc3nc(C)cc(=O)n23)c1	.	.	i	.	.	i
COc1ccc(NC(=O)CSC2=Nc3ccccc3C3=NC(CCC(=O)NCc4ccco4)C(=O)N23)cc1 (stereo not given)	.	.	i	.	.	i
CCN(Cc1ccc(OC)c(F)c1)C(=O)CCl	18µM*	16µM*	?	?	16µM*	?
CCOc1ccc(Cl)cc1CNCCCSc1nnnn1C	.	.	i	.	.	i
CC[n+]1c(/C=C/N(C)c2ccccc2)oc2ccc(F)cc21	?	?	5.8µM*	?	?	i
CC(Sc1nc(-c2ccccc2)c(C#N)c(=O)[nH]1)C(=O)Nc1ccc(F)cc1 (stereo not given)	.	.	i	.	.	?
O=C(c1cnn(-c2ccc(F)cc2)c1-n1cccc1)N1CCN(c2ccccc2)CC1	.	.	?	.	.	23µM*
O=C(c1ccccc1Cl)N(Cc1ccco1)c1ccccn1	.	.	i	.	.	i
SMILES	HT1080-NT tox	SW480 rerep	KB-3-1 tox	MCF10A rereplic	HT1080 IDH1KD tx	KB-V1 MDR tox
CCCCc1nn2c(=O)cc(COC(=O)c3ccccc3NC(=O)c3ccccc3OC)nc2s1	.	.	i	.	.	i
Cc1ccc(/C=C2\SC(=O)N(CCC(=O)N3CCN(C)CC3)C2=O)cc1	-13%	-1%	i	13µM*	-10%	?
CC1=CN2C(=N)/C(=C/c3cn(CCCOc4ccccc4C)c4ccccc34)C(=O)N=C2S1	7%	15µM*	i	22%	0%	i
CN(C)/C=C(\C#N)S(=O)(=O)C(C)(C)C	4%	18%	i	5.2µM*	-4%	i
CCCCc1nc2ccccc2c(NC(=O)CN2CCCC2)c1CCC	0%	-6%	i	-2%	0%	i
COCCNC(=O)c1ccc2c(=O)n(CCOC)c(SCC(=O)c3c[nH]c4ccccc34)nc2c1	.	.	i	.	.	i
CC(=O)NC(Cc1ccc(I)cc1)C(=O)NCC(N)C(=O)c1ccccc1 (stereo not given)	-1%	.	.	.	1%	.
Cc1c(C(=O)Nc2ccc(-c3nnc4n3CCCCC4)cc2)oc2c1ccc1ccccc12	?	?	?	?	15µM*	?
O=C(N/N=C/c1c[nH]c2ccccc12)c1[nH]c2ccc(Br)cc2c1-c1ccccc1	7.3µM*	8.2µM*	1.6µM*	?	6.5µM*	?
Cc1cnc(C(=O)Nc2ccc(N3CCN(C(=O)OC(C)(C)C)CC3)cc2)cn1	?	?	5.8µM*	?	?	i
CN(C)c1ccc(C(=O)NCC(c2cccs2)N2CCOCC2)cc1 (stereo not given)	5%	-2%	i	3%	3%	i
CC(C)c1ccccc1NC(=O)Cn1c(/C=C/c2ccccc2)nc2ccccc21	?	9.2µM*	i	10µM*	-27%	?
CCCCCCCCNc1ncnc2ccccc12	?	?	0.65µM*	19%	?	0.18µM*
O=C(c1ccccc1)N1CCCC(C(=O)N2CCCCCC2)C1 (stereo not given)	-2%	-10%	i	0%	-7%	21µM*
Cc1ccc(OCCC(=O)N2CCN(c3ccc(O)cc3)CC2)cc1	?	7.3µM*	?	?	7.3µM*	i
CC1CCN(C(C)C(=O)Nc2cc(S(=O)(=O)N3CCCCC3)ccc2Cl)CC1 (stereo not given)	0%	0%	?	5%	6%	15µM*
